Compounds without any hit were thinned out: in the full panel of roughly 79,000, 15% have a hit. The source made the active and inactive calls. Cut-off read from the data, not from the text of the source: active = growth inhibition above about 70%; inactive = the rest.
experiment: NCI Yeast Anticancer Drug Screen. Data for the mlh1 rad18 strain (AID 175); details: S. cerevisiae mlh1 rad18 strain growth inhibition; at 50.0 µM; stronger effect = higher value
Outline: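 Growth inhibition of the yeast strain was measured after compound exposure and expressed relative to vehicle-treated controls. The strain carries defined defects in DNA damage repair.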

Row | SMILES | growth inhibition
1 | NC(=O)c1ccc(NN=O)nc1 | -2.5% (inactive)
2 | CCOC(=O)C(=O)CC(=O)[C@H]1CC[C@H]2[C@@H]3CC[C@@H]4C[C@H](O)CC[C@]4(C)[C@H]3C(=O)C[C@]12C | 34.7% (inactive)
3 | CCCN1CCC2(CC1)COCc1ccccc12 | 34.8% (inactive)
4 | NCC(O)c1ccc2c(c1)OCO2 (centres undefined) | -8.65% (inactive)
5 | O=C(CF)NCCCl | 1.45% (inactive)
6 | Cc1ccc([As]=[As]c2ccc(C)cc2N)c(N)c1 (centres undefined) | -9.6% (inactive)
7 | CN(C)NP(c1ccccc1)c1ccccc1 | 1.1% (inactive)
8 | Oc1ccc(C(O)C2CCCCN2)cc1O (centres undefined) | -0.45% (inactive)
9 | CC(=O)OCC1OC(OC(C)=O)C(N(CCCl)CCCl)C(OC(C)=O)C1OC(C)=O (centres undefined) | -33.6% (inactive)
10 | [N-]=[N+]=Nc1cc(=O)oc2ccccc12 | 1.1% (inactive)
11 | COc1ccc2c(c1O)C13CCN(C)C(C2)C1CCC(O)C3 (centres undefined) | -20% (inactive)
12 | O=[N+]([O-])O.[Tl] | -18.4% (inactive)
13 | CCCCC(CC)C(O)P(=O)(OCC)OCC (centres undefined) | 9.9% (inactive)
14 | COc1cccc(/C=N/[N-]C(=O)c2ccncc2)c1[O-].[Ni+2].[OH3+] | -14.2% (inactive)
15 | NC(N)=NOCC[C@@H](N)C(=O)O | 11.7% (inactive)
16 | O=Cc1ccccc1O | 5.6% (inactive)
17 | O=C(OCCOCCOC(=O)C(Cl)(Cl)Cl)C(Cl)(Cl)Cl | 7.95% (inactive)
18 | CCC1(c2c(F)c(F)c(N)c(F)c2F)CCC(=O)NC1=O (centres undefined) | 1.6% (inactive)
19 | COc1cc2ccnc(C3(OC(=O)c4ccccc4)CCN(CCc4ccccc4)CC3)c2cc1OC | -0.95% (inactive)
